Measurements taken from PubChem BioAssay AID485344 (National Center for Advancing Translational Sciences (NCATS), 2010).
Among all 340,000 compounds or so, about 6,900 (2%) were called active. What follows is part of a selection rich in actives, with near analogues and random picks from the rest. A number with no mark means an inactive call. Rule as the data show it: active = inhibition above about 30%; inactive = below that, where a call was filed.

target: D(2) dopamine receptor (Homo sapiens) (UniProt P14416); assay: HTS Assay for Allosteric Antagonists of the Human D2 Dopamine Receptor: Primary Screen for Antagonists; details: HEK293 TREx D2 cells, calcium flux, dopamine EC80; at 10 µM; hits give high values; also: 0% is about no effect
Sequence (P14416 whole entry, looked up): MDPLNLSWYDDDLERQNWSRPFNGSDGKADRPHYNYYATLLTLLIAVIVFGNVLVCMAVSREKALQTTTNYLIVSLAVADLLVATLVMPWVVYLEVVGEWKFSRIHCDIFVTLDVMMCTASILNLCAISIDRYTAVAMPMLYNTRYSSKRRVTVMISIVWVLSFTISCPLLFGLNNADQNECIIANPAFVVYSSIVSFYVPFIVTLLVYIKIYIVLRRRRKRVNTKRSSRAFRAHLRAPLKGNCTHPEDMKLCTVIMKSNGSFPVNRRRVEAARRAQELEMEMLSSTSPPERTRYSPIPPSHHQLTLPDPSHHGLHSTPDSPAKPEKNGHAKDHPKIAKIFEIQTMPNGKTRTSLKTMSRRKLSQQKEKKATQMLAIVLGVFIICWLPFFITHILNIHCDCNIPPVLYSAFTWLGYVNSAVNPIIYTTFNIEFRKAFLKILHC
How it was run: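 Overnight-induced (tetracycline, 30 C) HEK293 T-REx cells carrying force-coupled D2 receive a no-wash calcium dye, then compound, then EC80 dopamine at 180 s; signals are read kinetically throughout.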

SMILES | inhibition
OCCNCCOc1ccc(Cl)c(Cl)c1 | 33.4% (active)
COc1cccc(-c2cc(C(=O)N3CCN(c4ccccc4OC)CC3)no2)c1 | 3.44%
O=C(OCc1cc(=O)n2ccsc2n1)C1(c2ccc(Cl)cc2)CC1 | 29.3%
COc1ccc(OC)c(/C=C/C(=O)c2ccc3c(c2)OCO3)c1 | 6.23%
CCOC(=O)CNC(=O)CSc1nnc(-c2cccc(OC)c2)n1CC | -19.1%
Cc1ccc2nc(-c3ccncc3)cc(C(=O)Nc3ccncc3)c2c1 | -15.6%
O=c1c2ccccc2ccc2ccc(P(=O)(O)O)cc12 | 1.32%
NS(=O)(=O)c1ccc(CCNC(=O)COC(=O)COc2cccc(C(F)(F)F)c2)cc1 | -7.34%
O=C(CNC(=O)c1ccc2ccccc2c1)Nc1ncccc1O | 6.52%
COc1ccc(CNC(=O)CN2C(=O)NC3(CCCc4sccc43)C2=O)cc1 (stereo unspecified) | 2.45%
COc1ccc(NC(=S)N2CCC(NC(=O)c3cccc(F)c3)CC2)cc1 | -6.43%
O=C(CSc1nc(C2CC2)nc2ccccc12)Nc1ccc2c(c1)OCCO2 | 4.27%
OCCC1CN(Cc2ccc(Oc3ncccn3)cc2)CCN1CCc1ccccc1 (stereo unspecified) | -20.6%
COc1ccc(S(=O)(=O)N2CCN(CC(=O)N3c4ccccc4CC3C)CC2)cc1OC (stereo unspecified) | -15.7%
COC(=O)Cn1c(O)c(N=NC(=O)OC)c2ccccc21 | 11.2%
O=C(COc1ccc(Br)cc1F)NC1CCN(Cc2ccccc2)CC1 | 52.9% (active)
Cc1ccc(C)c(OCCC(=O)OCC(=O)c2ccc3c(c2)NC(=O)CO3)c1 | -0.691%
CN1CCN(c2ccc([N+](=O)[O-])c(Sc3nc4ccccc4[nH]3)c2)CC1 | 88.9% (active)

SMILES | inhibition
O=C(CSc1ncnc2sccc12)N1CCN(C(=O)c2cccs2)CC1 | 30%
O=C(c1ccncc1)N1CCN(S(=O)(=O)c2cccc([N+](=O)[O-])c2)CC1 | 4.87%
O=C(CNC(=O)C(c1ccccc1)c1ccccc1)N/N=C\c1ccc2c(c1)OCO2 | 34.6% (active)
CN(CC(=O)Nc1cccc(F)c1)C(=O)C1CC(=O)N(CCc2ccccc2)C1 (stereo unspecified) | 33.5% (active)
Cc1ccc(S(=O)(=O)N(CC(O)CN2CCCCC2)c2cccc([N+](=O)[O-])c2)cc1 (stereo unspecified) | 35.8% (active)
COc1ccccc1CC(=O)NCCc1c[nH]c2ccccc12 | -11.6%
S=C(NCCc1ccccc1)NCc1ccccc1Cl | -2.45%
CCC1(CC)NC(=O)N(CC(=O)OCC(=O)c2cc(C)c(C)cc2C)C1=O | -22.9%
O=C(CCN1CCN(C/C=C/c2ccccc2)CC1)Nc1cccc(F)c1 | -21%
O=C(CCC(=O)c1cccs1)NC1CCCCCC1 | -3.48%
Cc1cc(C(=O)COc2ccc(Br)cc2F)c(C)n1C1CC1 | -10.6%
Cc1c(C(=O)OCC(=O)N2CCCC2=O)oc2ccccc12 | 10.7%
CN(C)S(=O)(=O)c1ccc(C(=O)NCC2(N3CCOCC3)CCCCC2)cc1 | 8.22%
S=C(NCc1ccco1)NCc1ccccc1Cl | -9.44%
CCOc1ccc(S(=O)(=O)N2CCC(c3ccccc3)CC2)cc1C(=O)O | -17.4%
CCCc1[nH]nc2c1C(c1ccc(OC)c(Cn3nc(C)c(Br)c3C)c1)C(C#N)=C(N)O2 (stereo unspecified) | -23.9%
Cc1ccccc1N1CCN(CCCN2C(=O)C3CCCCN3C2=O)CC1 (stereo unspecified) | -27.4%
COc1cc(OC)cc(C(=O)NCC(=O)N2CCCCCCC2)c1 | 33.6% (active)
